# Shiga toxin inh: inhibitors of Shiga toxin in Vero cells. 9.2% of 290,000 active. Vero cells, Shiga toxin protein synthesis inhibition reporter. inhibition, % at 38.7 µM; in the data active = inhibition mostly above about 28%, no sharp cut-off; inactive = mostly below about 43%; also: 0% is about no effect
# Cycloheximide cs: affects cycloheximide protein synthesis inhibition readout, counter-screen. cell reporter, cycloheximide protein synthesis inhibition counterscreen. max response, %. 12% of 300,000 active; in the data active = max response mostly above about 13%, no sharp cut-off; inactive = mostly below about 14%; also: read at 38.3 µM for the half of the compounds with a filed dose; 0% is about no effect
# Pf growth 48h: inhibits P. falciparum growth in the first generation, 48 h. Potency, µM (titrated, usually from 28.7 µM), without a hit: at the top dose activity change, negative = inhibition, actives largely listed as inhibitors. 5.9% of 310,000 active. P. falciparum luciferase growth in erythrocytes, 48 h; also: potency is read from the fitted curve at half-maximal effect; % is scaled to controls: 0 for no effect and ±100 for the full control effect
#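 Read-out is firefly luciferase luminescence from an integrated reporter in P. falciparum, so falling signal marks reduced parasite growth. Infected erythrocytes were at 2% hematocrit and 0.1% parasitemia (final) in Albumax-supplemented RPMI 1640.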
# Pf growth 96h: P. falciparum growth inhibition at 96 hours. P. falciparum luciferase reporter growth, 96 h. Potency, µM (highest dose often 28.7 µM), for the others: at the highest dose activity change, negative = inhibition, most hits filed as inhibitors. 6.9% of 320,000 active; also: potency is read from the fitted curve at half-maximal effect; % is scaled to controls: 0 for no effect and ±100 for the full control effect
#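 Cell-based qHTS: luciferase-tagged P. falciparum in erythrocytes (2% hematocrit, 0.05% parasitemia final) incubated with compounds for 96 hours, 37 C, 5% CO2; luciferase detection reagent then added and luminescence measured.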
# * marks the source's active call; other numbers are inactive results; i = inactive; ? = inconclusive; . = no result given; [ ] = another dose, or the depositor's remark. The list is not random: actives were taken first. Their share in the collection is about 21%. Unless noted, calls follow the shape of the dose curve; as a rule, active = well fitted inhibition curve with a large enough effect; inconclusive = small, poorly fitted or top-dose-only effect, or another doubt; inactive = no such curve, though single readings can be large or run the other way.
SMILES,Shiga toxin inh,Cycloheximide cs,Pf growth 48h,Pf growth 96h
C=CCn1c(NCc2c[nH]c3ccccc23)nc2ccccc21,27*,17*,62%,25%
Clc1ccc2c(NCc3ccccn3)ccnc2c1,-13,-3,0.66µM*,0.47µM*
O=C(Nc1ccc(F)cc1)N1CCN2C(=O)c3ccccc3C12c1ccccc1 (stereo not given),-2,-9,.,13µM*
CCCNC(=S)N1CCC(NC(=O)c2ccc(C)cc2)CC1,-9,-3,?,40%
CN(C)c1ncccc1-c1nc2ccccc2s1,23,17,-6%,4%
CN(C)c1cccc(C(=O)NNC(=S)NC2CCCC2)c1,34,18*,106%,-22%
Oc1ccc(Cl)cc1C1=NNC(c2cc(Br)cc3c2OCOC3)C1 (stereo not given),-4,14,?,28%
COc1ccccc1CNC(=O)c1cccc(-c2ccccc2OC)n1,i,12,.,.
O=C(c1cccs1)N1CCN(c2nc3c(F)cc(F)cc3s2)CC1,.,.,-7%,?
COc1cc2c(cc1NC(=O)Nc1ccccc1)oc1ccccc12,20,1,-10%,28%
C/C=C/c1cc(CN2CCN(c3ccccc3)CC2)c(O)c(OC)c1,20,-1,1.3µM*,1.7µM*
COc1ccc(C2=NNC(=O)CC2)cc1,7,5,6%,0%
Cc1ccc2[nH]c(O)c(N=NC(N)=S)c2c1,18,-1,?,?
Cn1cc2cc(NC(N)=S)ccc2n1,-3,-5,4%,-2%
COC(=O)[C@@H]1CCCN1C(=O)CCc1nnc(CCC2CCCCC2)o1,74*,34*,13%,-17%
COc1cccc(C2=Nn3c(nnc3-c3cc(OC)cc(OC)c3)SC2)c1,-3,-3,.,.
CCOC(=O)C1(CCCc2ccccc2)CCN(C(=O)c2cnn(CC)c2)CC1,-11,-3,9%,?
COC(=O)c1cc(OC)c(OC)cc1NC(=S)N1CCN(C/C=C/c2ccccc2)CC1,-15,-2,?,25%
CC(=O)NC(Cc1ccc(F)cc1)C(=O)NC1CCN(c2ncccc2[N+](=O)[O-])CC1 (stereo not given),13,-2,13%,15%
O=C(Nc1nc2c(Cl)cccc2s1)C1CC1,27,15,29%,38%
Cc1ccnc(NC(=O)c2cc3ccccc3oc2=O)c1,122*,27*,36%,44%
Cc1oc(C)c(C(=O)Nc2ccccc2)c1C,14,48,.,.
CC(C)(C)c1ccc(C(=O)N2CCCCCC2=O)cc1,-11,-7,5.2µM*,6%
Nc1nncn1C(=O)CCc1ccccc1,20,9.3*,14%,.
C/C(=N\NC(=O)c1ccoc1C)c1ccc(Cl)s1,87*,41*,66%,-12%
SMILES,Shiga toxin inh,Cycloheximide cs,Pf growth 48h,Pf growth 96h
CCOC(=O)CSc1nnc2c(n1)C1(C)CCC2C1(C)C (stereo not given),0,-2,-11%,3.3µM*
Cc1c(NC(=O)COC(=O)c2c3c(nc4ccccc24)CCCC3)c(=O)n(-c2ccccc2)n1C,-14,-1,-3%,?
Cc1ccc(S(=O)(=O)CCC(=O)NC2CCCC2)cc1,-8,-1,13%,-18%
CCN(CC(=O)NCc1ccc(F)cc1)CC(=O)NC1CCCC1,-13,-4,27%,25%
COc1ccc(-c2nnc(NC(=O)c3ccc(S(=O)(=O)N4COCC4(C)C)cc3)o2)cc1,-6,-6,12µM*,-5%
Cc1ccc2[nH]c(=O)c(CN(CC3CCCO3)C(=S)Nc3ccccc3)cc2c1 (stereo not given),-9,1,?,8%
COC1C=CO[C@@]2(C)Oc3c(C)c(O)c4c(O)c(c(C=NN5CCN(C)CC5)c(O)c4c3C2=O)NC(=O)/C(C)=C\C=CC(C)C(O)[C@@H](C)C(O)C(C)[C@H](OC(C)=O)C1C (stereo not given in full),.,.,0.95µM*,0.6µM*
C#CCOCCOCCOCCNc1nc(N2CCN(C(=O)Cn3cc(CC(C)O)nn3)CC2)nc(N2CCN(C(=O)[C@H]([C@@H](C)CC)n3cc(CCCN=C(N)N)nn3)CC2)n1 (stereo not given in full),-12,-6,-20%,4.7µM*
COc1ccc(N(CC(=O)NCc2ccccc2)C(=O)Cn2nnc(-c3ccccc3F)n2)cc1OC,-8,-2,?,6%
COc1ccc(S(=O)(=O)Nc2ccc(C(N)=O)cc2)cc1C(=O)N1CCCCCC1,-4,-3,6%,7%
COc1ccc(C(=O)Nc2ccc(/C(C)=N/NC(=O)c3ccccc3O)cc2)cc1OC,44*,37*,25%,0%
Cc1ccc(C(=O)NNC(=O)Cn2ccc(C(F)(F)F)n2)o1,.,.,2%,66%
Cn1c(-c2ccc3c(c2)OCO3)cnc1NCc1cccc(O)c1,44*,25*,-4%,?
COc1ccc(S(=O)(=O)N2CCN(C(=O)NCc3ccc(OC)c(OC)c3)CC2)cc1,41,4,-3%,?
COc1cc2c(cc1OC)/C(=C/C#N)NC(C)(C)C2,-9,-4,9.3µM*,?
CCOC(=O)Cc1csc(NC(=O)CCc2ccc(S(=O)(=O)N3CCOCC3)cc2)n1,-3,-4,2.6µM*,?
CCCCc1cc(=O)oc2cc(C)cc(OCC(=O)N3C[C@H]4C[C@@H](C3)c3cccc(=O)n3C4)c12,9,-2,10µM*,?
O=C(Nc1ccc2nc(N3CCOCC3)sc2c1)c1ccc(F)cc1,.,.,-28%,?
COc1ccc(CCC(C)Nc2ccc(F)cc2)cc1 (stereo not given),19,10,?,34%
CC(C)n1c(SCC(=O)NCc2ccco2)nnc1C1CC1,18,-2,-18%,?
Cc1cc(Cl)ccc1OCC(=O)NC1CCCC1,37,34*,.,?
CC(C)c1ccc(NC(=O)[C@@H]2CCC(=O)N2C2OC(=O)c3ccccc32)cc1 (stereo not given in full),38,28*,88%,255%
Cc1ccc(C(=O)Nc2ccc(N3CCOCC3)cc2N2CCOCC2)cc1,-8,-3,16%,?
C[n+]1cnc(-c2ccccc2)cc1-c1ccccc1,-2,-3,-6%,-9%
Cc1ccccc1-c1nc2cc(NC(=O)C3CC3)ccc2o1,109*,43*,81%,-15%
COc1ccc2c(/C=C/c3cc[n+](C)cc3)c[nH]c2c1,5,-2,1.2µM*,0.52µM*
CC1=C(C(=O)N2CCCC(N3CCN(c4cccc(Cl)c4)CC3)C2)OCCO1 (stereo not given),3,20,2%,-6%

# Source: PubChem
